Measured values: publication PMC5540273 (PLoS ONE, 2017)

system: T1, LOK; conditions: concentration: 1 μM, replicates: in singlicate; n = 1
T1 construct: gene STK10
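Further: KINOMEscan kinase panel screen.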

Row | Structure (SMILES) | %Inh [%]
1 | CCC(=O)c1c(-c2ccccc2)c2cc(Cl)ccc2c(=O)n1Cc1cc(S(C)(=O)=O)n(CCC(C)(C)O)n1 | 16
2 | COc1cccc(C2=C(Nc3cccc(C(=O)O)c3)C(=O)NC2=O)c1 [SB-390770] | 22
3 | CCc1nc(-c2cccc(C)c2)c(-c2ccncc2)s1 | 0
4 | CCC(=O)c1c(-c2ccccc2)c2cc(Cl)ccc2c(=O)n1Cc1cc(C(=O)NC2CC2)n(C)n1 | 19
5 | CCS(=O)(=O)c1ccc(OC)c(Nc2ncc(-c3ccc(F)cc3)o2)c1.Cl [GW591947] | 0
6 | COc1cccc(C2=C(N(C)c3ccccc3)C(=O)NC2=O)c1 [SB-334865] | 0
7 | CCCC(=O)Nc1n[nH]c2ncc(-c3cccc4ccccc34)cc12 [SB-642057] | 0
8 | C[C@@H]1CC[C@H](C(=O)NC2CCCCC2)CN1c1cc(-c2ccc3c(N)n[nH]c3c2)nc(N)n1 [GSK2291363] | 0
9 | COc1cc(Nc2nccc(N3CCC(NC(=O)C(C)c4ccc(Cl)cc4)C3)n2)cc(OC)c1OC (stereo not shown) [GSK1379757] | 0
10 | O=C(Nc1n[nH]c2nc(-c3ccccc3)c(Cl)cc12)C1CC1 [SB-734909] | 21
11 | CN1C(=O)C(Nc2ccccc2)=C(c2ccccc2)C1=O [SB-300079] | 0
12 | CCn1c(-c2nonc2N)nc2ccccc21 [SB-693162/GW549034] | 11
13 | Nc1nc(-c2ccccc2F)c(-c2ccnc3ccccc23)s1 [GW560459] | 0
14 | Cc1ccc(Oc2ccc(Nc3ncnc4cc[nH]c34)cc2C)cn1 | 1
15 | O=C(NCc1cccs1)c1cc(C(=O)c2c(Cl)cccc2Cl)c[nH]1 [GW823670] | 21
16 | COc1ccc(-c2cc3c(C)nc(N)nc3n([C@H]3CC[C@H](O)CC3)c2=O)cn1 | 0
17 | COc1cc2ncn(-c3cc(OCc4ccncc4Br)c(C(N)=O)s3)c2cc1OC [GW854278] | 87
18 | Cc1cc(Nc2nc(-c3cccc(C)n3)nc3ccccc23)ccn1 [GW872411] | 0
19 | COc1ccc(CNC(=O)NC2CCN(c3ccnc(Nc4ccc(F)cc4)n3)C2)cc1 (stereo not shown) [GSK1379706] | 0
20 | COc1cc(Nc2nccc(N3CCC(NC(=O)C4COc5ccccc5O4)C3)n2)cc(OC)c1OC (stereo not shown) [GSK1379761] | 0
21 | COc1cccc(-n2cnc3c(N)ncnc32)c1 [SKF-97416] | 4
22 | CCC(=O)c1c(-c2ccccc2)c2cc(Cl)ccc2c(=O)n1Cc1cc(S(C)(=O)=O)n(CC(F)F)n1 | 0

system: LRRK2; conditions: concentration: 1 μM, replicates: in singlicate; n = 1

Row | Structure (SMILES) | %Inh [%]
23 | COC(=O)c1c(-c2ccccc2)c2cc(Br)ccc2c(=O)n1Cc1ccc(S(C)(=O)=O)cc1 | 11
24 | Cc1nnc(-c2ccc(C)c(-c3ccc(C(=O)O)cc3)c2)o1 [GW608005] | 46
25 | COc1cc2nccc(Nc3ccc(OCc4ccc(NC(C)=O)cc4)cc3)c2cc1OC.Cl [GW440135] | 0
26 | Cc1nc(N(C)[C@H]2CN(C(=O)CC#N)CC[C@H]2C)c2cc[nH]c2n1 | 0
27 | Nc1nc(N)c2nc(-c3ccccc3)[nH]c2n1 [SKF-12778] | 18
28 | Cl.c1ccc(Cn2cnc3cc(Nc4ncnc5ccccc45)ccc32)cc1 [GW272142] | 0
29 | COC(=O)c1c(-c2ccccc2)c2cc(Br)ccc2c(=O)n1Cc1ccc(NC(=O)CCC(=O)O)cc1 | 4
30 | O=C(Nc1ccc2c(c1)OCO2)NC1CCN(c2ccnc(NCc3ccc(F)cc3)n2)CC1 [GSK1379859] | 0
31 | Cc1ccccc1COc1cc(-n2cnc3cc(Cl)ccc32)sc1C(N)=O [GW813349] | 82
32 | Nc1n[nH]c2ncc(-c3ccccc3)cc12 [SB-517081] | 0
33 | COc1ccc(-c2coc3ccc(-c4nnc(SCc5cccc(C#N)c5)o4)cc23)cc1 | 0
34 | Cc1cccc(-c2nc(Nc3ccc4c(cnn4C)c3)c3ccccc3n2)n1 [GW876731] | 0
35 | CN(C)c1cc(-c2ccc3c(N)n[nH]c3c2)nc(N)n1 [GSK2219329] | 0
36 | COc1cc2ncn(-c3cc(OCCCc4ccccc4)c(C(N)=O)s3)c2cc1OC [GSK205189] | 5
37 | CCC(=O)c1c(-c2ccccc2)c2cc(Cl)ccc2c(=O)n1Cc1cc(S(C)(=O)=O)n(CCC(C)(C)O)n1 | 6
38 | COc1cccc(C2=C(Nc3cccc(C(=O)O)c3)C(=O)NC2=O)c1 [SB-390770] | 27
39 | CCc1nc(-c2cccc(C)c2)c(-c2ccncc2)s1 | 0
40 | CCC(=O)c1c(-c2ccccc2)c2cc(Cl)ccc2c(=O)n1Cc1cc(C(=O)NC2CC2)n(C)n1 | 3

Row | Structure (SMILES) | %Inh [%]
41 | CCS(=O)(=O)c1ccc(OC)c(Nc2ncc(-c3ccc(F)cc3)o2)c1.Cl [GW591947] | 0
42 | COc1cccc(C2=C(N(C)c3ccccc3)C(=O)NC2=O)c1 [SB-334865] | 0
43 | CCCC(=O)Nc1n[nH]c2ncc(-c3cccc4ccccc34)cc12 [SB-642057] | 0
44 | C[C@@H]1CC[C@H](C(=O)NC2CCCCC2)CN1c1cc(-c2ccc3c(N)n[nH]c3c2)nc(N)n1 [GSK2291363] | 0
45 | COc1cc(Nc2nccc(N3CCC(NC(=O)C(C)c4ccc(Cl)cc4)C3)n2)cc(OC)c1OC (stereo not shown) [GSK1379757] | 0
46 | O=C(Nc1n[nH]c2nc(-c3ccccc3)c(Cl)cc12)C1CC1 [SB-734909] | 0
47 | CN1C(=O)C(Nc2ccccc2)=C(c2ccccc2)C1=O [SB-300079] | 0
48 | CCn1c(-c2nonc2N)nc2ccccc21 [SB-693162/GW549034] | 83
49 | Nc1nc(-c2ccccc2F)c(-c2ccnc3ccccc23)s1 [GW560459] | 8
50 | Cc1ccc(Oc2ccc(Nc3ncnc4cc[nH]c34)cc2C)cn1 | 0
51 | O=C(NCc1cccs1)c1cc(C(=O)c2c(Cl)cccc2Cl)c[nH]1 [GW823670] | 0
52 | COc1ccc(-c2cc3c(C)nc(N)nc3n([C@H]3CC[C@H](O)CC3)c2=O)cn1 | 0
53 | COc1cc2ncn(-c3cc(OCc4ccncc4Br)c(C(N)=O)s3)c2cc1OC [GW854278] | 0
54 | Cc1cc(Nc2nc(-c3cccc(C)n3)nc3ccccc23)ccn1 [GW872411] | 0
55 | COc1ccc(CNC(=O)NC2CCN(c3ccnc(Nc4ccc(F)cc4)n3)C2)cc1 (stereo not shown) [GSK1379706] | 23
56 | COc1cc(Nc2nccc(N3CCC(NC(=O)C4COc5ccccc5O4)C3)n2)cc(OC)c1OC (stereo not shown) [GSK1379761] | 0
57 | COc1cccc(-n2cnc3c(N)ncnc32)c1 [SKF-97416] | 63
58 | CCC(=O)c1c(-c2ccccc2)c2cc(Cl)ccc2c(=O)n1Cc1cc(S(C)(=O)=O)n(CC(F)F)n1 | 0
